Data taken from PubChem BioAssay (NCI).
This is part of a sample that, as a whole, favours compounds with a hit. Of some 83,000 tested, about 20% had one in any assay.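 Assay: single dose, 48 h. Readout: percent growth (0 = no net growth; negative = cell death). Active: <10.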 Calls of active or inactive are those of the source.

What follows are compounds tested on NCI-H522 lung (assay: NCI-60 one-dose screen, 48 h (100 = growth as untreated, 0 = no growth, -100 = all killed)). Details: 10 µM unless noted.

Structure (SMILES) | growth
CCC1S/C(=N\N=C(/C)c2ccco2)N(c2ccccc2)C1=O (stereo not drawn) | 74.7% (inactive)
C#C[C@H](O)/C=C/CCCCCCC#C[C@H](O)CC[C@@H](O)C#CCCCCCC/C=C/[C@@H](O)C#C | -72.7% (active)
O=[N+]([O-])c1cccc2cc(S(=O)(=O)O)ccc12 | 83.8% (inactive)
Nc1ccc(S(=O)(=O)Nc2cc(I)cc(I)c2)cc1 | 90.1% (inactive)
O=C(Nc1ccc(-n2cc(-c3ccncc3)c(-c3ccc(O)c(Cl)c3)n2)cc1)Nc1cc(C(F)(F)F)cc(C(F)(F)F)c1 | 79.5% (inactive)
O[C@@H]1CCO[C@H](c2ccc3ccccc3c2)C1 | 87.9% (inactive)
COc1cc(Cn2cc3c(c2)-c2onc(CO)c2CC3)cc(OC)c1OC | 87.7% (inactive)
CN(C)CCS(=O)(=O)Nc1cc(-c2ccc3ncnc(Nc4ccc(F)c(Cl)c4)c3c2)cnc1Cl | -17.7% (active)
CCN(CC)c1ccc(C2CC(c3cc(OC)c(OC)c(OC)c3)=NN2)cc1 (stereo not drawn) | -9.2% (active)
CCn1cc(C(=O)O)c(=O)c2cc(F)c(N3CCN(CC(=O)Nc4ccc(C(C)=O)cc4)CC3)cc21 | 96.9% (inactive)
CCOc1ccc(-n2c(-c3cc(OC)c(OC)c(OC)c3)nnc2-c2ccc(OC)cc2N)cc1 | 52.6% (inactive)
COc1ccc(/C(=C/c2cc(OC)c(OC)c(OC)c2)[N+](=O)[O-])cc1 | -37% (active)
O=C(Nc1cccc([N+](=O)[O-])c1)Nc1cccc([N+](=O)[O-])c1 | 10.1% (inactive)
COc1ccc(-c2nn(-c3ccc(NC(=O)Nc4cc(C(F)(F)F)cc(C(F)(F)F)c4)cc3)cc2-c2ccncc2)cc1Cl | -8.92% (active)
O=c1c2ccccc2sc2c(NCCCNCCO)nc3ccccc3c12 | 20.9% (inactive)
O=C(NNC(=O)c1ccc([N+](=O)[O-])cc1)c1ccc([N+](=O)[O-])cc1 | 84% (inactive)
CCN(CC)C(=O)C1CCN(C(=O)c2ccccc2)CC1 | 90.8% (inactive)
O=S(=O)(O)c1ccc(F)cc1 | 82.8% (inactive)
Cc1cc(SCc2ccc(Cl)cc2Cl)nc(SCc2ccc(Cl)cc2Cl)n1 | 89.1% (inactive)
CCOC(=O)c1noc2c1CCc1cn(Cc3cc(OC)cc(OC)c3)cc1-2 | 46.5% (inactive)

Structure (SMILES) | growth
CC(C)(C)C(=O)Nc1nc2c(s1)CCc1ccn(S(=O)(=O)c3ccccc3)c1-2 | 66.7% (inactive)
CCCCCCCCCCCCCCCCNc1ccccc1 | 64.6% (inactive)
Cc1nc(N)nc(SCc2ccccc2)c1Br | 66.7% (inactive)
O=S(c1ccccc1)c1ccc2nnnn2n1 (stereo not drawn) | -17.6% (active)
O=C1COc2ccccc2C(=O)N1CCCCN1CCCCC1 | 71.5% (inactive)
O=C(COc1ccc(Cl)cc1Cl)N1N=C(c2ccc(Cl)cc2Cl)CC1(O)c1cc(F)c(Cl)cc1Cl (stereo not drawn) | 95% (inactive)
CC(CCC(=O)O)[C@H]1CCC2C3C(=O)C[C@@H]4CC(=O)CC[C@]4(C)C3CC(=O)[C@@]21C (stereo partly drawn) | 117% (inactive)
COc1ccc(-c2nn(-c3ccc(NC(=O)Nc4ccc(Cl)c(C(F)(F)F)c4)cc3)cc2-c2ccncc2)cc1Cl | -2.66% (active)
O=C1COc2ccccc2C(=O)N1CCCCNc1ccccc1 | 68.9% (inactive)
O=C1CCC(c2c(O)cc(O)c3c(=O)c(O)c(-c4ccc(O)c(O)c4)oc23)N1 (stereo not drawn) | 70.9% (inactive)
CCCCCCCCCCCCCCCC(=O)NS(=O)(=O)OC[C@H]1O[C@@H](n2cnc3c(N)ncnc32)[C@H](O)[C@@H]1O | -33.3% (active)
CN(CCNCc1ccccn1)CCNCc1ccccn1 | 18.9% (inactive)
CCN(CC)CCNCC(O)Cc1ccc(OC)cc1 (stereo not drawn) | 66.1% (inactive)
CN1CCN(Cn2nc(-c3cc(Cl)cc(Cl)c3Cl)n(/N=C/c3ccc(Cl)cc3)c2=S)CC1 | 91.1% (inactive)
Cn1cnc([N+](=O)[O-])c1N1c2ccncc2Sc2ccncc21 | 72.5% (inactive)
O=C(O)c1cccc2oc(-c3ccccc3O)nc12 | 31.4% (inactive)
Nn1c(CN2CCN(c3cc4c(cc3F)c(=O)c(C(=O)O)cn4C3CC3)CC2)n[nH]c1=S | 85.8% (inactive)
Cc1ccc2nc(-c3ccc(-n4on4-c4ccc(/C=C/c5ccc(-n6on6-c6ccc(-c7nc8ccc(C)cc8s7)cc6)cc5S(=O)(=O)O)c(S(=O)(=O)O)c4)cc3)sc2c1 | 117% (inactive)
CC(C)(C)NCC(O)COc1c(Br)c(Br)c(Br)c2c1OC(C)(C)C2 (stereo not drawn) | -76.8% (active)

What follows are compounds tested on A549/ATCC NSCLC in the same assay as above. Details: 10 µM unless noted.

Structure (SMILES) | growth
CCC1S/C(=N\N=C(/C)c2ccco2)N(c2ccccc2)C1=O (stereo not drawn) | 104% (inactive)
C#C[C@H](O)/C=C/CCCCCCC#C[C@H](O)CC[C@@H](O)C#CCCCCCC/C=C/[C@@H](O)C#C | 91.1% (inactive)
O=[N+]([O-])c1cccc2cc(S(=O)(=O)O)ccc12 | 74.2% (inactive)
Nc1ccc(S(=O)(=O)Nc2cc(I)cc(I)c2)cc1 | 112% (inactive)
O=C(Nc1ccc(-n2cc(-c3ccncc3)c(-c3ccc(O)c(Cl)c3)n2)cc1)Nc1cc(C(F)(F)F)cc(C(F)(F)F)c1 | 53.6% (inactive)
O[C@@H]1CCO[C@H](c2ccc3ccccc3c2)C1 | 96.7% (inactive)
COc1cc(Cn2cc3c(c2)-c2onc(CO)c2CC3)cc(OC)c1OC | 99.8% (inactive)
CN(C)CCS(=O)(=O)Nc1cc(-c2ccc3ncnc(Nc4ccc(F)c(Cl)c4)c3c2)cnc1Cl | -31.7% (active)
CCN(CC)c1ccc(C2CC(c3cc(OC)c(OC)c(OC)c3)=NN2)cc1 (stereo not drawn) | 13.7% (inactive)
CCn1cc(C(=O)O)c(=O)c2cc(F)c(N3CCN(CC(=O)Nc4ccc(C(C)=O)cc4)CC3)cc21 | 94.6% (inactive)
CCOc1ccc(-n2c(-c3cc(OC)c(OC)c(OC)c3)nnc2-c2ccc(OC)cc2N)cc1 | 54.9% (inactive)
COc1ccc(/C(=C/c2cc(OC)c(OC)c(OC)c2)[N+](=O)[O-])cc1 | 65.8% (inactive)
O=C(Nc1cccc([N+](=O)[O-])c1)Nc1cccc([N+](=O)[O-])c1 | 60.5% (inactive)
COc1ccc(-c2nn(-c3ccc(NC(=O)Nc4cc(C(F)(F)F)cc(C(F)(F)F)c4)cc3)cc2-c2ccncc2)cc1Cl | 14.6% (inactive)
O=c1c2ccccc2sc2c(NCCCNCCO)nc3ccccc3c12 | 25.9% (inactive)
O=C(NNC(=O)c1ccc([N+](=O)[O-])cc1)c1ccc([N+](=O)[O-])cc1 | 99.3% (inactive)
CCN(CC)C(=O)C1CCN(C(=O)c2ccccc2)CC1 | 104% (inactive)
O=S(=O)(O)c1ccc(F)cc1 | 101% (inactive)
Cc1cc(SCc2ccc(Cl)cc2Cl)nc(SCc2ccc(Cl)cc2Cl)n1 | 96.6% (inactive)
CCOC(=O)c1noc2c1CCc1cn(Cc3cc(OC)cc(OC)c3)cc1-2 | 103% (inactive)

Structure (SMILES) | growth
CC(C)(C)C(=O)Nc1nc2c(s1)CCc1ccn(S(=O)(=O)c3ccccc3)c1-2 | 76.6% (inactive)
CCCCCCCCCCCCCCCCNc1ccccc1 | 59.7% (inactive)
Cc1nc(N)nc(SCc2ccccc2)c1Br | 73.4% (inactive)
O=S(c1ccccc1)c1ccc2nnnn2n1 (stereo not drawn) | 99.9% (inactive)
O=C1COc2ccccc2C(=O)N1CCCCN1CCCCC1 | 96.4% (inactive)
O=C(COc1ccc(Cl)cc1Cl)N1N=C(c2ccc(Cl)cc2Cl)CC1(O)c1cc(F)c(Cl)cc1Cl (stereo not drawn) | 107% (inactive)
CC(CCC(=O)O)[C@H]1CCC2C3C(=O)C[C@@H]4CC(=O)CC[C@]4(C)C3CC(=O)[C@@]21C (stereo partly drawn) | 98.7% (inactive)
COc1ccc(-c2nn(-c3ccc(NC(=O)Nc4ccc(Cl)c(C(F)(F)F)c4)cc3)cc2-c2ccncc2)cc1Cl | 10.3% (inactive)
O=C1COc2ccccc2C(=O)N1CCCCNc1ccccc1 | 64.9% (inactive)
O=C1CCC(c2c(O)cc(O)c3c(=O)c(O)c(-c4ccc(O)c(O)c4)oc23)N1 (stereo not drawn) | 81.1% (inactive)
CCCCCCCCCCCCCCCC(=O)NS(=O)(=O)OC[C@H]1O[C@@H](n2cnc3c(N)ncnc32)[C@H](O)[C@@H]1O | 9.49% (active)
CN(CCNCc1ccccn1)CCNCc1ccccn1 | 0.123% (active)
CCN(CC)CCNCC(O)Cc1ccc(OC)cc1 (stereo not drawn) | 96% (inactive)
CN1CCN(Cn2nc(-c3cc(Cl)cc(Cl)c3Cl)n(/N=C/c3ccc(Cl)cc3)c2=S)CC1 | 94% (inactive)
Cn1cnc([N+](=O)[O-])c1N1c2ccncc2Sc2ccncc21 | 104% (inactive)
O=C(O)c1cccc2oc(-c3ccccc3O)nc12 | 42% (inactive)
Nn1c(CN2CCN(c3cc4c(cc3F)c(=O)c(C(=O)O)cn4C3CC3)CC2)n[nH]c1=S | 101% (inactive)
Cc1ccc2nc(-c3ccc(-n4on4-c4ccc(/C=C/c5ccc(-n6on6-c6ccc(-c7nc8ccc(C)cc8s7)cc6)cc5S(=O)(=O)O)c(S(=O)(=O)O)c4)cc3)sc2c1 | 113% (inactive)
CC(C)(C)NCC(O)COc1c(Br)c(Br)c(Br)c2c1OC(C)(C)C2 (stereo not drawn) | -71.9% (active)
